# Experimental data reported in PubChem BioAssay (NCI).
# “And” between values parts separate entries of the source, which are not always exact repeats. Equal entries are not always repeated. The panel holds about 83,000 compounds, 20% with a hit somewhere; the sample as a whole holds those more often.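 For each line, cells grew in 96-well plates with the test compound present at a single concentration for 48 hours.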 Values without a mark were called inactive. The source made the active and inactive calls. The calls were made as follows: active = growth percent below 10; inactive = the rest. Starred links: 1 amine or outer side, 2 acyl side, 3 side chain; linkers in the order of their positions; H or OH if unused. Positions of bridges follow the written chain, without caps; N, C: chain ends. Non-standard residues stand in square brackets, D forms with d. Residues, ends and D or L forms follow the SMILES beside them. Chains are numbered I, II in the order given. Actinocin(9to1) = Cc1c2oc3c(C)ccc(C(=O)[*:1])c3nc-2c(C(=O)[*:2])c(N)c1=O; aThr = C[C@H](O)[C@H](N)C(=O)O; NMeV = CN[C@H](C(=O)O)C(C)C; Sar = CNCC(=O)O
# Tested on: NCI-H522 lung
# Assay: NCI-60 one-dose screen, 48 h (100 = growth as untreated, 0 = no growth, -100 = all killed)
# Conditions: 10 µM
row,Structure (SMILES),growth
1,CN(C)CCC(=O)c1c[nH]c2ccccc12,91.8%
2,S=c1[nH]nc(Cc2ccccc2)c(=S)[nH]1,88%
3,Cc1cnc(/C=N\NC(N)=S)c2cccc(N)c12,-1.74% (active)
4,CCCCCCCCCCCCCCCCCN,101%
5,Cc1cc(NCCCN(C)C)c2ccc3c(ccc4c(NCCCN(C)C)cc(C)nc43)c2n1,-72.8% (active)
6,COc1cc(C(C)(C)C)cc(OC)c1C(O)(c1c(OC)cc(C(C)(C)C)cc1OC)c1c(OC)cc(C(C)(C)C)cc1OC,-56.4% (active)
7,O=c1[nH]cc(F)c(=O)[nH]1,62.1% and 62.2%
8,Nc1ccc2cc(Br)c3ccccc3c2c1,86.9%
9,BrC/C=C/C[P+](c1ccccc1)(c1ccccc1)c1ccccc1,40%
10,O=C(/C(=C/c1ccccc1)CBr)c1ccccc1,55.8%
11,"Cc1c2oc3c(C)ccc(C(=O)N[C@@H]4C(=O)N[C@H](C(C)C)C(=O)N5CCC[C@H]5C(=O)N(C)CC(=O)N(C)[C@@H](C(C)C)C(=O)O[C@H]4C)c3nc-2c(C(=O)N[C@@H]2C(=O)N[C@H](C(C)C)C(=O)N3CCC[C@H]3C(=O)N(C)CC(=O)N(C)[C@@H](C(C)C)C(=O)O[C@H]2C)c(N)c1=O (I: [aThr][dV]P[Sar][NMeV] / II: [aThr][dV]P[Sar][NMeV]; ester I:1-I:C, II:1-II:C; linker I:N-II:N via Actinocin(9to1))",-38.4% (active)
12,CN1CCN(c2ccc3nc(-c4ccc5nc(-c6ccc(O)cc6)[nH]c5c4)[nH]c3c2)CC1,47%

# Tested on: A549/ATCC NSCLC
# Assay: as above
# Conditions: 10 µM
row,Structure (SMILES),growth
1,CN(C)CCC(=O)c1c[nH]c2ccccc12,110%
2,N#C/C(=C1C=C/C(=N\O)C(Cl)=C\1)c1ccccc1,31.2%
3,S=c1[nH]nc(Cc2ccccc2)c(=S)[nH]1,94.7%
4,Cc1cnc(/C=N\NC(N)=S)c2cccc(N)c12,11.6%
5,CCCCCCCCCCCCCCCCCN,105%
6,Cc1cc(NCCCN(C)C)c2ccc3c(ccc4c(NCCCN(C)C)cc(C)nc43)c2n1,-22.4% (active)
7,COc1cc(C(C)(C)C)cc(OC)c1C(O)(c1c(OC)cc(C(C)(C)C)cc1OC)c1c(OC)cc(C(C)(C)C)cc1OC,-54.4% (active)
8,O=c1[nH]cc(F)c(=O)[nH]1,-11.5% (active)
9,Nc1ccc2cc(Br)c3ccccc3c2c1,63%
10,BrC/C=C/C[P+](c1ccccc1)(c1ccccc1)c1ccccc1,44%
11,O=C(/C(=C/c1ccccc1)CBr)c1ccccc1,90.1%
12,"Cc1c2oc3c(C)ccc(C(=O)N[C@@H]4C(=O)N[C@H](C(C)C)C(=O)N5CCC[C@H]5C(=O)N(C)CC(=O)N(C)[C@@H](C(C)C)C(=O)O[C@H]4C)c3nc-2c(C(=O)N[C@@H]2C(=O)N[C@H](C(C)C)C(=O)N3CCC[C@H]3C(=O)N(C)CC(=O)N(C)[C@@H](C(C)C)C(=O)O[C@H]2C)c(N)c1=O (I: [aThr][dV]P[Sar][NMeV] / II: [aThr][dV]P[Sar][NMeV]; ester I:1-I:C, II:1-II:C; linker I:N-II:N via Actinocin(9to1))",-38.9% (active)
13,CSc1ccc2c(c1)C(N1CCN(C)CC1)Cc1ccccc1S2 (stereo not given),52.7%
14,CN1CCN(c2ccc3nc(-c4ccc5nc(-c6ccc(O)cc6)[nH]c5c4)[nH]c3c2)CC1,62.1%

# Tested on: 786-0 renal
# Assay: as above
# Conditions: 10 µM
row,Structure (SMILES),growth
1,CN(C)CCC(=O)c1c[nH]c2ccccc12,98.8%
2,N#C/C(=C1C=C/C(=N\O)C(Cl)=C\1)c1ccccc1,43%
3,S=c1[nH]nc(Cc2ccccc2)c(=S)[nH]1,106%
4,Cc1cnc(/C=N\NC(N)=S)c2cccc(N)c12,6.81% (active)
5,CCCCCCCCCCCCCCCCCN,105%
6,Cc1cc(NCCCN(C)C)c2ccc3c(ccc4c(NCCCN(C)C)cc(C)nc43)c2n1,-35.2% (active)
7,COc1cc(C(C)(C)C)cc(OC)c1C(O)(c1c(OC)cc(C(C)(C)C)cc1OC)c1c(OC)cc(C(C)(C)C)cc1OC,-96.6% (active)
8,O=c1[nH]cc(F)c(=O)[nH]1,64.2% and 62.2%
9,Nc1ccc2cc(Br)c3ccccc3c2c1,54.8%
10,BrC/C=C/C[P+](c1ccccc1)(c1ccccc1)c1ccccc1,46.2%
11,O=C(/C(=C/c1ccccc1)CBr)c1ccccc1,94.5%
12,"Cc1c2oc3c(C)ccc(C(=O)N[C@@H]4C(=O)N[C@H](C(C)C)C(=O)N5CCC[C@H]5C(=O)N(C)CC(=O)N(C)[C@@H](C(C)C)C(=O)O[C@H]4C)c3nc-2c(C(=O)N[C@@H]2C(=O)N[C@H](C(C)C)C(=O)N3CCC[C@H]3C(=O)N(C)CC(=O)N(C)[C@@H](C(C)C)C(=O)O[C@H]2C)c(N)c1=O (I: [aThr][dV]P[Sar][NMeV] / II: [aThr][dV]P[Sar][NMeV]; ester I:1-I:C, II:1-II:C; linker I:N-II:N via Actinocin(9to1))",-3.24% (active)
13,CSc1ccc2c(c1)C(N1CCN(C)CC1)Cc1ccccc1S2 (stereo not given),53.6%
14,CN1CCN(c2ccc3nc(-c4ccc5nc(-c6ccc(O)cc6)[nH]c5c4)[nH]c3c2)CC1,87.2%
